ELG1 DNA repair – ELG1-dependent DNA repair inhibition; Potency, µM (top dose mostly 46.1 µM), hits mostly inhibitors; HEK293T ELG1-luciferase reporter, luminescence, 16 h; DNA damage induced by 5-fluorouridine; 2.3% of 330,000 active; note: nearly all actives have a fitted effect of over 55% in size
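Reporter activity after DNA damage by 5-fluorouridine is monitored. Compound-treated cells incubate 16 hr at 37 °C, then ONE-Glo is added for 30 min before luminescence reading.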
Giardia kill – Giardia lamblia killing; activity change, % at 7.66 µM, hits read low; AID 540267; 0.15% of 340,000 active; Giardia lamblia trophozoite viability; in the data active = activity change below about -80%; inconclusive = between about -30% and that limit;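 note: parasites exposed to compound for two days anaerobically before the ATP read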
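Killing of trophozoites was scored by loss of ATP luminescence after a 48 hrs anaerobic exposure to compounds at 37 deg C, using 100 cells per well.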
TDP1 cell CPT – DT40-hTDP1 cell growth loss with CPT | Potency, µM (highest dose often 46.2 µM), hits mostly inhibitors | 12% of 420,000 active | chicken DT40 Tdp1-/-;hTDP1 cells + 20 nM CPT, ATP luminescence, 48 h | AID 686979; note: nearly all actives have a fitted effect of over 55% in size
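Cell growth measured by CellTiter-Glo luminescence after a minimum 48 h, 37 C compound exposure with 20 nM CPT in Tdp1-knockout DT40 cells stably expressing hTDP1, seeded 400/well; qHTS titration format.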
IL1B secr inh – inhibitors of inflammasome signaling (IL-1 beta secretion); 4.7% of 360,000 active; THP-1 LPS/ATP IL-1B secretion, AlphaLISA, 16 h; hits give low values; activity change, % at 57.5 µM; in the data active = activity change below about -50%; inconclusive = mostly about -30% to -49%
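THP-1 cells pretreated 1 hr with compounds (up to 57.5 uM final), then stimulated with LPS (250 ng/mL final) plus ATP (1.25 mM final); secreted IL-1B measured by AlphaLISA after 16 hr, decreased signal indicating inhibition.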
DT40 TDP1 no CPT – qHTS for Inhibitors of human tyrosyl-DNA phosphodiesterase 1 (TDP1): qHTS in cells in absence of CPT. DT40 Tdp1-/- hTDP1 cells, no CPT, ATP luminescence, 48 h. Potency, µM (series often up to 46.2 µM), hits mostly inhibitors. 15% of 420,000 active. AID 686978, 2013; note: nearly all actives have a fitted effect of over 55% in size
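Readout: luminescence from CellTiter-Glo after 30 min in the dark at RT. Cells: DT40 Tdp1-/- with stable hTDP1, 400/well. Exposure: compounds alone, ≥48 hr, 37 °C.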
TDP1 block – TDP1 (human) enzyme inhibition; Potency, µM (doses to about 130 µM), most hits filed as inhibitors; 0.28% of 350,000 active; recombinant TDP1, AlphaScreen DNA substrate cleavage; Q9NUW8; note: nearly all actives have a fitted effect of over 40% in size
Target sequence (Q9NUW8 whole entry, looked up): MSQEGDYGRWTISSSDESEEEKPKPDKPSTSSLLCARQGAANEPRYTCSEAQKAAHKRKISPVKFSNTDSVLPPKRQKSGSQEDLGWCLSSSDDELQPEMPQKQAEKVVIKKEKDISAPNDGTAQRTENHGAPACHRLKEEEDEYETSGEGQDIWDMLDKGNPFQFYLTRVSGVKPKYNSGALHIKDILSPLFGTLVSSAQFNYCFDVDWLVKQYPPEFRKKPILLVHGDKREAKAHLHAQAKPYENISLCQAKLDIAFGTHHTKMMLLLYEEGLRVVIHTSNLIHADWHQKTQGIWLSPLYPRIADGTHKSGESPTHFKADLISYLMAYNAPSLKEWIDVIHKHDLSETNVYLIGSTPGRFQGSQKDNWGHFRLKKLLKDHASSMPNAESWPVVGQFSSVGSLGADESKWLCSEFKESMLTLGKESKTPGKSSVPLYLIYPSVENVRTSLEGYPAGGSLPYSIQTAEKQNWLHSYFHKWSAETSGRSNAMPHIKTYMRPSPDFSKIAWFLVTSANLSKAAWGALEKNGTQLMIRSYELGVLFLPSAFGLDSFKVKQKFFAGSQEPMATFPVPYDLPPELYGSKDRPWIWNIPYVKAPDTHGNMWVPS
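Signal: AlphaScreen proximity between streptavidin donor and anti-FITC acceptor beads on intact substrate. Reaction: Tdp1 1 nM, substrate 15 nM final, 5 min RT after 15 min compound preincubation.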
Numbers stand for hits; – = inactive; ? = inconclusive; · = no result given; [ ] = remark or other dose. Compounds with a hit are over-represented: about 19% of the library has one in this group of screens. Unless noted, calls come from the whole dose curve; as a rule, active = well fitted curve in the direction sought with a large enough effect; inconclusive = small, poorly fitted or top-dose-only effect, or another doubt; inactive = no such curve, though single readings can be large; an effect the other way counts as inactive or inconclusive.

SMILES | ELG1 DNA repair | Giardia kill | TDP1 cell CPT | IL1B secr inh | DT40 TDP1 no CPT | TDP1 block
CCOC(=O)c1ccccc1NC(=O)c1cc2sccc2n1C | – | – | – | – | – | –
CC(=O)N1CC(C)Sc2ccc(S(=O)(=O)NCc3ccc(Cl)cc3)cc21 (centres undefined) | – | – | ? | – | ? | –
COC(=O)c1ccccc1NC(=O)CN1CCC(NC(=O)c2ccc(C)cc2)CC1 | 16.4µM | – | ? | – | 25.9µM | –
N#CN1CCC(N[S+](=O)([O-])c2cccc(F)c2)CC1 | · | · | · | · | · | –
CCOc1ccccc1NC(=S)Nc1ccccc1F | – | – | – | – | – | –
O=c1cc(N2CCCCC2)[nH]c(=O)n1C1CCCCC1 | – | – | – | – | – | ·
COc1cc(C2c3c(oc4ccccc4c3=O)C(=O)N2c2ccc(C)cn2)ccc1O (centres undefined) | – | – | ? | – | – | –
O=C(NCc1cccc(Cl)c1)c1ccc(S(=O)(=O)Nc2cccc(C(F)(F)F)c2)cc1 | – | – | ? | -77.9 | ? | –
CCc1ccccc1NC(=O)CN(c1ccccc1)S(=O)(=O)c1ccsc1C(=O)OC | · | · | 16µM | · | 18µM | –
CCOc1ccc2nc(N3CCC(C(=O)Nc4ccccc4CC)CC3)sc2c1 | · | · | ? | · | 23µM | –
Cc1ccc(C)c(Cn2c(=O)n(-c3ccc(Cl)cc3)c(=O)c3c(C)c(C)sc32)c1 | · | · | – | · | – | –
COc1ccccc1NC(=O)COC(=O)COc1cccc2c1OC(C)(C)C2 | – | – | – | – | – | ·
COCCOC(=O)Cn1nnc2sc(-c3ccccc3)cc2c1=O | · | · | – | · | – | –
OC1CCCN(Cc2ccc3ccc4cccc5ccc2c3c45)C1 (centres undefined) | – | – | ? | -69 | 21µM | –
O=C(Nc1cccc(Cl)c1)c1nc[nH]c1C(=O)Nc1ccccc1F | · | · | 4.11µM | – | 7.31µM | ·
CC(Oc1ccccc1)C(=O)Nc1ccc(C(=O)OCc2cc(=O)n3nc(C(C)C)sc3n2)cc1 (centres undefined) | · | · | – | · | – | –
COc1ccc2c(c1)O[C@H](c1ccc3c(c1)OCO3)[C@@H](O)C2=O | ? | – | 21µM | – | ? | –
COc1ccc(NC(=O)COc2cccc3c2OC(C)(C)C3)c(OC)c1 | – | – | ? | – | 16µM | –
O=C(CCS(=O)(=O)c1ccc(Cl)cc1)N1CCN(c2ccc(F)cc2)CC1 | – | – | 15µM | – | 18µM | –
COc1ccc(-c2cn3c(n2)sc2cc(C(=O)Nc4c(C)cccc4C)ccc23)cc1 | · | · | 13µM | · | 9.2µM | –
COc1cc(/C=C/C(=O)N2CCCC2)cc(OC)c1OC | – | – | – | – | – | –
CC1=C(C(=O)OC2CCCCC2)C(c2ccc(C)o2)C2=C(CCCC2=O)N1 (centres undefined) | ? | – | ? | – | ? | –
Cc1ccc(S(=O)(=O)NCC(=O)NC2CC2)cc1 | – | – | – | – | – | –
COc1ccc(Cc2c(-c3ccccc3)nc3c(C)cc(Br)cn23)c(C)c1 | · | · | 16µM | – | ? | ·
COc1ccccc1C1CCN(C(=O)c2cccs2)CC1 | – | – | – | -53.5 | – | –
SMILES | ELG1 DNA repair | Giardia kill | TDP1 cell CPT | IL1B secr inh | DT40 TDP1 no CPT | TDP1 block
COc1ccc(-c2cc(NC=O)c3ncc(-c4cccc(C(=O)NCCN(C)C)c4)n3c2)cn1 | · | · | ? | – | ? | ·
O=S1(=O)CC(N2CCCCC2)CN1CCc1ccccc1 (centres undefined) | · | · | ? | – | – | ·
CCCCC1(C)Nc2ccccc2-c2nc3ccccc3n21 (centres undefined) | ? | – | 16µM | – | ? | –
O=C1[C@H]2[C@H](C=CC[C@H]2C(=O)N2CCOCC2)CCN1Cc1ccccc1 | · | – | – | – | – | ·
COC(=O)c1ccc(C(=O)NCC2Cc3cccc(-c4ccc(C(=O)OC)cn4)c3O2)cc1 (centres undefined) | · | · | ? | · | – | ·
Cc1ccc(C)c(NS(=O)(=O)c2ccc(NC(=O)CSc3ccc(Cl)cc3)cc2)c1 | ? | – | – | – | – | –
COc1ccc(CN2C[C@H](Sc3nc4ccccc4[nH]3)C[C@H]2C(=O)N(C)C)c2ccccc12 | · | · | –[9.04 µM] | · | – | ·
O=[N+]([O-])c1cccc(-c2ccc(SCc3cccnc3)nn2)c1 | – | – | ? | -80 | ? | –
Cc1cccc(N2CCN(c3ncnc4c3nc3n4CCCCC3)CC2C)c1 (centres undefined) | · | · | 7.31µM | · | 9.2µM | –
Cc1nnc(SCC(=O)Nc2cccc(S(=O)(=O)N(C)c3ccccc3)c2)s1 | ? | – | 8.2µM | – | 6.51µM | –
CC(C)Cc1nc2oc3c(NCC4CCCO4)ncnc3c2c2c1CCC2 (centres undefined) | 12µM | – | 13µM | – | 18µM | –
CCC(Sc1nc(C)cc(=O)[nH]1)C(=O)Nc1nc2c(s1)CCCC2 (centres undefined) | – | – | ? | – | – | –
N#C/C(C(=O)N1CCOCC1)=c1/s/c(=C\c2ccccn2)c(=O)n1-c1ccccc1 | – | – | – | – | – | –
CN1C(=O)C2(Nc3ccccc3-c3nc4ccccc4n32)c2ccccc21 (centres undefined) | – | – | – | – | – | –
ON=C(c1ccccc1)c1ccc2c3c(cccc13)CC2 | · | · | ? | – | 18.4µM | ·
CN1CCN(CCNC(=O)c2ccc3nc(-c4ccc(F)cc4)c(-c4ccc(F)cc4)nc3c2)CC1 | – | – | ? | -53 | ? | –
COc1cccc(NC(=O)CSC2=Nc3ccccc3C3=NC(CC(=O)NCc4cccs4)C(=O)N23)c1 (centres undefined) | · | · | 10.3µM | · | ? | –
Clc1ccc(-c2nc3nc4ccccc4nc3n2Cc2ccco2)cc1 | ? | – | ? | – | 16.4µM | –
COc1ccc(Cl)cc1CNC[C@H]1O[C@@H](n2ccc(N)nc2=O)[C@H](O)[C@@H]1O | · | · | – | – | – | ·
CC1CN(C(=O)N2CCCCC2)CCN1C(=O)N1CCCCC1 (centres undefined) | – | – | – | – | – | –
Cc1cc(C(C)(C)C)oc1C(=O)N(CC(=O)NC1CCCC1)c1ccc(F)cc1 | – | – | ? | – | 16.4µM | –
COc1ccccc1NC(=O)Nc1nc(C(N)C2CCCCC2)cs1 (centres undefined) | · | · | 23.1µM | · | 14.6µM | ·
CCN(CC)c1ccccc1/C=C/[n+]1ccc(CCCCI)c2ccccc21 | · | · | 0.631µM | · | 0.562µM | ·
CN(C)CCNC(=O)c1onc(CSc2ccc(F)cc2)c1C(=O)NCCN(C)C | – | – | – | – | – | –
Clc1nnc(Cl)c2c1ncn2Cc1ccccc1 | – | – | – | – | ? | ·
S=C(Nc1ccc(Cl)cc1)N1CCN(Cc2ccccc2)CC1 | – | – | – | – | – | –
CN(C)c1ncnc2ccc(-c3cccc(C#N)c3)cc12 | · | · | 26µM | · | ? | ·
CCc1ccc(NC(=O)CSc2nc(-c3cccc(OC)c3)nc3c2Cc2c(CO)cnc(C)c2O3)cc1 | · | · | 6.5µM | · | 7.3µM | –
COc1ccc2c(c1)C(=O)[C@@H](OC(=O)NS(=O)(=O)c1ccc(C)cc1)[C@H](c1ccc(OC)c(Br)c1)O2 | · | · | · | · | · | –
COc1cc(/C=N/NC(=O)c2cc(-c3ccccc3)sc2N)cc(OC)c1OC | 23µM | – | 16µM | -72 | 16µM | ·
